Outcome data for 19 compounds are collected here from PubChem BioAssay AID1671192 (National Center for Advancing Translational Sciences (NCATS), 2021).

Results filed as inconclusive are left out. Calls of active or inactive are those of the source. The call rests on the fitted dose curve; in most records, active means well fitted curve in the direction sought with a large enough effect; inconclusive means small, poorly fitted or top-dose-only effect, or another doubt; inactive means no such curve, though single readings can be large or run the other way.

Polyunsaturated fatty acid lipoxygenase ALOX15 (Homo sapiens), sequence (P16050 whole entry, looked up): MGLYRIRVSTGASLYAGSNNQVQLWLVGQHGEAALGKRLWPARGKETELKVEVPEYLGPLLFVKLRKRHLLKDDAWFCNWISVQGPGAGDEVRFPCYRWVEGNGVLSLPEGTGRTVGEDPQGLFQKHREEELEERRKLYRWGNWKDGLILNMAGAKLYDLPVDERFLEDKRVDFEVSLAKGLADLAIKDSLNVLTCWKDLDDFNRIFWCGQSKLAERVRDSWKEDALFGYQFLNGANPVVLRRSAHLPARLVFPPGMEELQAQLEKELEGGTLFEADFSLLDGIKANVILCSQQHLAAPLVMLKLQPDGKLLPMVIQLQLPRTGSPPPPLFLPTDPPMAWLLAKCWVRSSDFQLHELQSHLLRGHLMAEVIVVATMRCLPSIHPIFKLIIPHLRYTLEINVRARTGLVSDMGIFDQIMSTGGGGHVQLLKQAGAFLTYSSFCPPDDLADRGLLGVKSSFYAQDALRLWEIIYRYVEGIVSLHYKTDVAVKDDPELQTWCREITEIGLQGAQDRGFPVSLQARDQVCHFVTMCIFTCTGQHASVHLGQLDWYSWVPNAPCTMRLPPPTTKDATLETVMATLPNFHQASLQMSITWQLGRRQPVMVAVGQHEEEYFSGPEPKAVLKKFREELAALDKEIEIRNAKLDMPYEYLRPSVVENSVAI

This assay addresses Polyunsaturated fatty acid lipoxygenase ALOX15 (Homo sapiens) (UniProt P16050). Nature of the assay: Counterscreen qHTS for inhibitors of human arachidonate 12S-lipoxygenase (ALOX12): ALOX15 Assay. As to conditions: purified ALOX15 enzyme activity; series mostly up to 110 µM. The gist of the method: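 Xylenol orange–ferric complex formation, read as the 573 nm to 405 nm absorbance ratio, tracks product from 50 uM arachidonic acid turned over for 30 min at RT. Enzyme is 40 nM ALOX15, pH 7.5 HEPES buffer, compound-preincubated 15 min.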
For the compound `O=C(c1ccncc1)N1CCN(c2ccc(Cl)nn2)C(=O)C1`, the compound was called inactive.

Turning to `CCc1nc2c(c(-c3ccc(OC)cc3)n1)CN([S+](=O)([O-])c1c(C)noc1C)CC2`, the compound was called inactive. Take `NCc1ccc(-c2ccc(OC(F)(F)F)cc2)cc1`: the compound was called inactive.

Consider `CNCc1ccc(N2CCCC2)cc1`, for which the call was inactive. On to `Fc1ccc(CN2CCn3c(nnc3C3CCCNC3)C2)cc1` (centres undefined), for which the result was inactive. To `c1cncc(CN2CCn3c(nnc3C3CCCNC3)C2)c1` (centres undefined) belongs “inactive”; to `O=C1NCc2ccccc2CC12CCN(Cc1cc(O)cc(O)c1)CC2`, “inactive”; to `CC1C=CC(C)N1c1ncnc2c1CN(C1CCNCC1)C(=O)CN2C` (centres undefined), “inactive”.

As to `O=C(N1CCCC1)N1CCn2c(nnc2-c2cncc(Br)c2)C1`, the call was inactive. Regarding `O=C1NCc2ccccc2CC12CCN(Cc1ccc3ccccc3c1)C2` (centres undefined), the outcome was inactive. The result for `O=C(NC1CC1)c1cc(-c2ccccc2C(F)(F)F)nc2onc(C3CCNC3)c12` (centres undefined) reads “inactive”; that for `NCCC(=O)N1CCCC2(Cc3ccccc3CN2C(=O)c2ccccc2)C1` (centres undefined), “inactive”; that for `CCN(CC)CC(C)NC` (centres undefined), “inactive”. The result for `O=C1NCc2ccccc2CC12CCN(Cc1cnc3ccccc3c1)CC2` reads “inactive”; that for `CN1CC(=O)N(C2CCCNC2)Cc2c(NCCc3ccccc3F)ncnc21` (centres undefined), “inactive”. As to `CC(=O)Nc1ccc(CN2CC3(C2)C(=O)Nc2ccccc23)cc1`, the compound was classed as inactive. Take `O=C1NCc2ccccc2CC12CCN(Cc1c[nH]c3ccccc13)C2` (centres undefined): the outcome was inactive. The result for `CS(=O)(=O)N1CCC2(CC1)CN(Cc1ccc(O)cc1)Cc1ccccc1O2` reads “inactive”; that for `CN1CC(=O)N(C2CCCNC2)Cc2c1ncnc2N1CCc2ccccc2C1` (centres undefined), “inactive”.
